Laboratory results taken from the supplement of paper PMC6555819.

Legend:
Test in all cases: PBM binding z-score (relative to random genomic background probes); higher = stronger binding; sequences stand for … in GC…GCGATTGACAGCGTAGAATGAAGG
[1] = tested on: PPARg:RXRa DBDmut IVT, anti-RXR (DBD mutation: RXRa K156A/R161A, NR concentration 270 nM, RXRa partner concentration 90 nM)
Outline: (§1)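 Custom Agilent 4×180K protein-binding microarrays carried double-stranded probes. Their 34-nt variable regions held direct-repeat seeds, single-nucleotide variants, half-site ablations and random human genomic background sequences. Arrays were incubated 1 h with ligand-free nuclear receptor dimers in PBS pH 7.4, 2% milk, 0.02% Triton X-100, 1 mM DTT, 0.2 mg/mL BSA and 0.4 mg/ml salmon testes DNA. Antibodies against each partner (one per run) detected binding, and scanned fluorescence was regression-normalized. Binding z-scores use random background probes as reference.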

[2] = tested on: PPARg:RXRa IVT, anti-PPARg (NR concentration 270 nM, RXRa partner concentration 90 nM)
Outline: as §1

[3] = tested on: PPARg DBDmut:RXRa IVT, anti-PPARg (DBD mutation: PPARg1 K132A/R137A, NR concentration 270 nM, RXRa partner concentration 90 nM)
Outline: as §1

[4] = tested on: PPARg DBDmut IVT, anti-PPARg (DBD mutation: PPARg1 K132A/R137A, NR concentration 270 nM)
Outline: as §1

[5] = tested on: PPARg homodimer (NR concentration 180 nM)
Outline: as §1

[6] = tested on: PXR:RXRa (NR concentration 270 nM, RXRa partner concentration 90 nM)
Outline: as §1

[7] = tested on: PXR homodimer (NR concentration 270 nM)
Outline: as §1

[8] = tested on: RARa:RXR (NR concentration 270 nM, RXRa partner concentration 90 nM)
Outline: as §1

[9] = tested on: RARa homodimer (NR concentration 270 nM)
Outline: as §1

[10] = tested on: RARb:RXRa (NR concentration 270 nM, RXRa partner concentration 90 nM)
Outline: as §1

[11] = tested on: RARb homodimer (NR concentration 270 nM)
Outline: as §1

[12] = tested on: RARg:RXRa (NR concentration 270 nM, RXRa partner concentration 90 nM)
Outline: as §1

[13] = tested on: RARg homodimer (NR concentration 270 nM)
Outline: as §1

[14] = tested on: RXRa DBDmut IVT, anti-RXR (DBD mutation: RXRa K156A/R161A, NR concentration 90 nM)
Outline: as §1

[15] = tested on: RXRa homodimer (NR concentration 180 nM)
Outline: as §1

[16] = tested on: THRa:RXRa (NR concentration 90 nM, RXRa partner concentration 90 nM)
Outline: as §1

[17] = tested on: THRa homodimer (NR concentration 90 nM)
Outline: as §1

[18] = tested on: VDR homodimer (NR concentration 270 nM)
Outline: as §1

Sequence	PBM binding z-score [1]	PBM binding z-score [2]	PBM binding z-score [3]	PBM binding z-score [4]	PBM binding z-score [5]	PBM binding z-score [6]	PBM binding z-score [7]	PBM binding z-score [8]	PBM binding z-score [9]	PBM binding z-score [10]	PBM binding z-score [11]	PBM binding z-score [12]	PBM binding z-score [13]	PBM binding z-score [14]	PBM binding z-score [15]	PBM binding z-score [16]	PBM binding z-score [17]	PBM binding z-score [18]
CGTCAAAGTTCAACTAAGGTAACGAAAAGCACGC	0.421	2.48	0.738	0.747	4.18	5.19	4.69	4.25	2.25	5.13	4.12	5.98	6.71	4.46	4.91	5.09	1.67	3.6
ACTCGGAGGACAAAGGTCAAAGCTACGCCAGTGA	1.44	4.45	-0.163	-0.288	3.24	5.4	0.776	6.35	0.304	5.24	5.02	7.08	6.07	1.75	6.78	4.03	0.972	2.28
ATATCTAGGTAACAAGTTCAGTGAAAGAGAGGAC	6.96	6.85	2.71	2.4	1.51	1.64	1.49	0.979	1.72	1.58	1.93	1.25	1.51	1.36	1.03	1.49	0.951	2.85
TTACCAAGTTGAAGGTCGTTGATCCCTCTGTAGA	0.297	0.442	0.321	-0.391	0.828	1.59	0.298	1.21	0.00913	1.15	1.15	0.339	0.342	1.07	1.2	1.26	0.0178	1.49
TCTAGTAGATCAATAGAGGTTAAGAAAGTGCGCT	1.7	0.843	-0.106	0.138	0.0842	3.18	0.411	1.81	0.23	0.908	1.38	0.728	0.2	0.439	1.56	2.09	-0.79	0.312
GGAACGAGGGCCTTCGAGTTGATAGCATGGCGAT	0.104	-0.566	-0.653	-1.28	-1.03	-0.313	-0.534	-0.659	-0.765	-0.306	-1.03	-0.45	-0.368	0.207	-0.125	0.262	-1.24	-0.335
GCTAGTTGGTCAGTAAAAGGTCACATACCGGTCG	1.23	2.96	0.372	0.203	6.37	4.88	0.988	5.66	3.62	4.23	5.15	5.2	4.75	0.819	4.95	3.52	1.86	1.74
TGAATGAGGTTAAAGATCCGGGAACGTGGCGTCG	2.22	2.41	0.774	0.25	0.436	1.11	-0.152	1.84	-0.669	1.72	0.578	1.5	1.05	1.22	2.61	2.12	0.411	0.437
TCTATTAGTTGAACGGCAACCGACGAGTCCGTTT	2.15	0.0618	0.259	0.73	0.735	0.661	0.768	0.372	0.868	0.424	-0.12	0.0941	-0.2	1.53	0.254	-0.127	0.107	0.971
AGTCAAAGTTCATCTAGGTAACGTAGGATATGCT	1.16	3.96	1.76	1.26	2.37	5.12	7.16	3.89	1.67	4.85	4.05	5.54	6.32	4.71	4.86	3.08	0.358	5.15
AGAAAGAGGTTATACGTAGATCAGGGAAGAAAGT	1.97	1.35	0.646	0.799	0.915	1.54	0.627	2.07	1.16	2.08	1.42	2.21	1.59	1.23	2.93	1.52	0.336	0.623
ATCTCTAGGTCAAGATAGTTCAGTGAATGCAAAT	6.08	6.47	1.92	2.11	2.05	5.27	1.48	3.29	1.32	4.26	3.89	4.63	5.48	1.58	3.14	3.35	1.71	1.73
TCTGCTAGGTCGGTTGGTCAGCTAACGAGCTGCC	0.68	0.822	-0.109	-0.00426	-1.51	-0.617	-0.886	-0.528	-1.53	0.845	0.194	0.057	0.0646	-0.000892	-0.389	-0.409	-0.643	-0.816
TCTTGTAGATCAGCAGGTTAAGAACGCTGGCCAA	1.41	0.294	-0.675	-0.754	-0.66	-0.00865	-0.543	0.211	-0.75	0.0804	-0.0185	-0.0606	-0.396	0.288	0.146	-0.0457	-0.571	-0.247
TATACAGGGTCAAAGGCTAGAGTACGAATGTCGA	2.33	4.88	1.73	2.03	3.15	4.01	1.01	5.02	1.11	4.53	3.57	5.5	5.45	2.73	6.82	3.44	1.01	3.25
TCGAGTAGGTTACCACTGGGGCATTCAGCTTTCT	3.33	3.37	0.26	0.143	-0.498	-0.159	-1.14	0.0985	-0.786	0.833	0.339	0.939	0.436	0.044	0.129	0.242	-0.96	-0.613

Sequence	PBM binding z-score [1]	PBM binding z-score [2]	PBM binding z-score [3]	PBM binding z-score [4]	PBM binding z-score [5]	PBM binding z-score [6]	PBM binding z-score [7]	PBM binding z-score [8]	PBM binding z-score [9]	PBM binding z-score [10]	PBM binding z-score [11]	PBM binding z-score [12]	PBM binding z-score [13]	PBM binding z-score [14]	PBM binding z-score [15]	PBM binding z-score [16]	PBM binding z-score [17]	PBM binding z-score [18]
CCTCGGAGGACAGAAGGGCAGAGCTGTCCGCTTT	-0.39	-0.863	-1.35	-1.74	-0.82	-0.857	-0.749	-0.782	-0.361	1.2	0.947	0.328	0.965	-0.318	-0.72	-0.248	-1.05	-0.623
CCTTACGGGTCAAGGTTATAGCGCGGGTGGTACG	2.04	3.57	-0.278	0.175	1.9	3.27	-0.0779	3.94	0.367	4.29	3.48	4.83	4.46	1.19	5.01	2.96	0.728	1.52
CCAGACAGGTGAGAAGGTAAATCAGCCTCGATTA	0.792	0.856	-0.421	-0.384	0.684	0.0672	-0.0292	0.359	-0.00331	0.508	0.187	0.461	0.353	-0.268	0.202	0.113	-0.24	-0.437
TCTTGTAGATCAAGGGTTAAGAAAGCCGAAGCCT	1.55	2.33	0.632	-0.0594	1.12	0.471	-0.23	1.06	-0.354	0.694	0.274	0.818	0.191	0.293	1.64	0.516	-0.93	-0.218
GGAACGAGGCCAAAGTTGATAGCATCTGTCGACG	2.57	2.98	-0.146	-0.0906	0.104	0.113	-0.124	0.441	-0.395	1.33	0.373	0.787	0.688	0.917	0.814	0.667	-0.899	-0.181
TCTTGTAGATCAATAGAGGTTAAGTAAGTGCGCT	1.78	1.22	0.705	0.692	0.3	3.96	0.52	2	0.239	0.993	1.37	0.902	0.6	0.824	1.49	3.1	-0.295	0.563
ATATGTAGGTTAAGGGTAATTCAGGTTGGTTCGC	7.67	7.16	1.52	1.87	2.15	1.74	1.44	1.63	2.31	1.69	1.56	1.13	1.08	0.754	1.64	2.43	1.45	1.89
GCGAATGGGGCAAAGCAGGTTACCATAAGGTTGG	1.67	1.37	-0.887	-1.21	0.664	0.467	-0.414	0.571	-0.509	1.1	1.06	0.565	0.52	-0.201	0.442	3.12	0.0667	-0.552
TCTTGCAGATCAAAGGTTAAGAAAGCCGAAGCCT	0.914	2.37	0.0487	-1.09	0.464	1.72	-0.464	2.7	-0.444	1.7	1.18	1.47	0.521	0.00809	3	1.26	-0.786	-0.402
CGTCCAAGGTCAAGGACAGTGAAAGAGACTCGAA	3.23	3.38	1.03	-0.206	2.55	3.63	0.575	4.25	1.12	5.22	3.94	6.19	6.78	3.26	5.3	3.74	2.83	2.03
TCTGCTAGGTCAGTTGGTCAGTTAACGAGCTGCC	2.93	2.98	1.52	0.61	0.428	-0.000879	-0.602	0.398	-1.15	3.3	2.57	2.69	3.81	0.618	0.575	1.34	0.247	-0.347
TCGAGTAGATTACCAATGGGGCATTCAGCTTTCT	0.795	-0.396	-0.19	-0.114	-0.291	-0.345	-0.382	-0.208	-0.677	-0.295	-0.458	-0.531	-0.494	0.278	-0.304	-0.599	-0.825	-0.571
CCTAGTTGGTCAGGAGGTTACACACCGGATATGA	0.814	1.65	0.504	0.527	1.84	0.862	0.653	1.38	0.725	1.47	1.49	1.67	1.33	0.179	1.3	1.03	0.918	0.702
CATCGGAGGACAGAAGGTCAGAGCTGTCCGCTTT	-0.292	0.418	-0.481	-1.29	0.568	1.12	-0.438	1.86	-0.23	2.86	3.44	3.28	2.93	-0.108	1.8	2.07	0.044	0.139
CCGACTGGGGCAAAGGTTGCCATACTCAGTACGA	4.21	4.73	-0.511	-0.658	0.733	0.388	-0.135	1.14	-0.228	1.03	0.697	1.32	0.395	-0.142	1.32	0.333	-0.54	0.111
